Growth inhibition data for 18 compounds are collected here from PubChem BioAssay (NCI).

Assay [1] is described as follows: NCI Yeast Anticancer Drug Screen. Data for the rad50 strain (AID 155).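 Note: 0% = growth of vehicle-only cultures of the same strain.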 The following applies: S. cerevisiae rad50 strain growth inhibition; at 50.0 µM; stronger effect = higher value. Put shortly:
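Relative growth inhibition (compound vs vehicle) was measured in yeast with a defined repair-gene alteration.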

The nature of assay [2]: NCI Yeast Anticancer Drug Screen. Data for the mec2-1 strain (AID 157). Particulars: S. cerevisiae mec2-1 strain, at 50.0 µM, stronger effect = higher value. Put shortly:
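Each compound was tested on mec2-1 yeast, a strain altered in DNA damage repair or cell cycle control. Growth inhibition is reported relative to vehicle.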

A short description of assay [3]: NCI Yeast Anticancer Drug Screen. Data for the sgs1 mgt1 strain (AID 161).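 Note: 0% = growth of cultures given vehicle only.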 The following applies: S. cerevisiae sgs1 mgt1 strain, at 50.0 µM, stronger effect = higher value. Put shortly: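 Mutant yeast exposed to compound; growth scored against vehicle-only wells.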
Assay [4] in a line: NCI Yeast Anticancer Drug Screen. Data for the cln2 rad14 strain (AID 165).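 Note: 0% = growth equal to vehicle treated cultures.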 The following applies: S. cerevisiae cln2 rad14 strain, at 50.0 µM, stronger effect = higher value. Put shortly:
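Test compounds were added to cln2 rad14 yeast cultures; inhibition of growth was then determined by comparison with vehicle treatment.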

The nature of assay [5]: NCI Yeast Anticancer Drug Screen. Data for the bub3 strain (AID 167). Particulars: S. cerevisiae bub3 mutant strain, at 50.0 µM, stronger effect = higher value. Put shortly:
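Screening used yeast with an engineered genetic alteration affecting cell cycle control. Compound-exposed cultures were compared with vehicle cultures, and reduced growth was taken as inhibition.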

Assay [6] can be described thus: NCI Yeast Anticancer Drug Screen. Data for the mlh1 rad18 strain (AID 175). Particulars: S. cerevisiae mlh1 rad18 strain growth inhibition; at 50.0 µM; stronger effect = higher value. Put shortly: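 Inhibition values reflect reduced growth of mutant yeast versus vehicle-treated controls following compound exposure; the mutations affect DNA damage repair.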

Compounds without any hit were thinned out: in the full panel of roughly 79,000, 15% have a hit. A number with no mark means an inactive call. The source made the active and inactive calls. Cut-off read from the data, not from the text of the source: active = growth inhibition above about 70%; inactive = the rest.

With `CCCCCCCCCCCCCCCCCCCCCCCCCCCCCCS(=O)(=O)Cl`, the growth inhibition is 14.7% in assay [1]; 28.1% in assay [2]; 16.9% in assay [3]; 18.8% in assay [4]; 33.9% in assay [5]; -18.9% in assay [6].

With `FC(F)(F)c1cccc2[nH]cnc12`, the growth inhibition in assay [1] was -24.6%; in assay [2], -2.85%; in assay [3], 6.25%; in assay [4] it was -12.4%; in assay [5], -4.65%; in assay [6], 2.3%.

For `Nc1nc(SCC(=O)O)[nH]c(=O)c1N`, the growth inhibition was -16.2% in assay [1]; 30.1% in assay [2]; -1.7% in assay [3]; 6.25% in assay [4]; -0.25% in assay [5]; 2.7% in assay [6].

Take `C=CC(Br)(CBr)CCC(Cl)C(C)C` (stereo not drawn): the growth inhibition in assay [1] was 86.2% (active); in assay [2], 90.7% (active); in assay [3] it was 90.8% (active); in assay [4] it was 91.7% (active); in assay [5], 90.3% (active); in assay [6] it was 90.5% (active).

`OC(CN1CCCCC1)c1ccncc1` (stereo not drawn): the growth inhibition in assay [1] was 0.5%; in assay [2], -24.8%; in assay [3], -8.4%; in assay [4], -0.9%; in assay [5], 1%; in assay [6], 1.4%.

For `CC1(c2ccc(Cl)cc2)NC(=O)N(CC(N)=O)C1=O` (stereo not drawn), the growth inhibition in assay [1] is 3.6%; in assay [2] it was -0.1%; in assay [3] it was -10.8%; in assay [4] it was -11%; in assay [5] it was -7.8%; in assay [6], 8.6%.

For the compound `COC(=O)/C=C(\C(=O)c1ccccc1)c1ccccc1`, the growth inhibition in assay [1] was 6.05%; in assay [2], 4.25%; in assay [3], -4.1%; in assay [4], 8.95%; in assay [5], 0.3%; in assay [6], 11.9%.

As to `CCCCn1cnc2ccc3nc(-c4ccccc4)c(-c4ccccc4)nc3c2c1=O`, the growth inhibition in assay [1] was 43.8%; in assay [2] it was -15.4%; in assay [3] it was 9.3%; in assay [4] it was 4.1%; in assay [5], 1.5%; in assay [6], 4.65%.

For `NC(=O)N/N=C/c1ccc(O)cc1`, the growth inhibition is 5.15% in assay [1]; -1.15% in assay [2]; 1% in assay [3]; -11.1% in assay [4]; -3.85% in assay [5]; -1.5% in assay [6].

`CCOC(=O)NC(Nc1ccc(F)c(F)c1)(C(=O)OCC)C(F)(F)F` (stereo not drawn): the growth inhibition in assay [1] is 5.4%; in assay [2], -1.3%; in assay [3], -9.1%; in assay [4], 15.4%; in assay [5], 9.75%; in assay [6], 39.5%.

`O=[N+]([O-])c1ccc2c(c1)/C(=N/O)CCC2`: the growth inhibition in assay [1] was 0.5%; in assay [2], -0.55%; in assay [3], 1.05%; in assay [4], -86.4%; in assay [5], -15.8%; in assay [6] it was 4.05%.

Consider `CCc1c(CO)cnc(C)c1OP(=O)(O)O`, for which the growth inhibition in assay [1] was -33.5%; in assay [2], -39.5%; in assay [3] it was -18.1%; in assay [4], 3.65%; in assay [5] it was -39.6%; in assay [6] it was -22.6%.

In the case of `Cc1cc(CN2CCCCC2)c(O)c(CN2CCCCC2)c1`, the growth inhibition in assay [1] was -4.3%; in assay [2] it was -18.9%; in assay [3] it was -13.4%; in assay [4], -0.2%; in assay [5], -29.4%; in assay [6], -7.05%.

In the case of `Cc1ccc(C#N)c2c1CCC2`, the growth inhibition in assay [1] is 2.65%; in assay [2], -10.7%; in assay [3] it was 3.05%; in assay [4], -50%; in assay [5], -13%; in assay [6] it was 2.6%.

As to `CC(=O)Nc1ccc(/C=C/c2csnn2)cc1`, the growth inhibition was -7.8% in assay [1]; 7.7% in assay [2]; 11.9% in assay [3]; 8.7% in assay [4]; -4.45% in assay [5]; -3.2% in assay [6].

As to `CCN(Cc1ccc(CN(CC)C(=O)c2sc3ccccc3c2Cl)cc1)C(=O)c1sc2ccccc2c1Cl`, the growth inhibition in assay [1] was -3.5%; in assay [2], -19.6%; in assay [3] it was -7.35%; in assay [4], -1.4%; in assay [5], -11.4%; in assay [6], -4.55%.

Consider `O=C(OCc1c(-c2ccccc2)nn(-c2ccccc2)c1COC(=O)Oc1ccccc1)Oc1ccccc1`, for which the growth inhibition was -2.8% in assay [1]; -14.6% in assay [2]; -11.8% in assay [3]; 17.8% in assay [4]; -11.2% in assay [5]; 10.2% in assay [6].

For the compound `C/C=C/Cc1ccccc1O`, the growth inhibition in assay [1] is 7.1%; in assay [2], -3.4%; in assay [3], -5.05%; in assay [4], -6.4%; in assay [5], -9.2%; in assay [6], -1.1%.
